The panel holds about 83,000 compounds, 20% with a hit somewhere; the sample as a whole holds those more often.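 Interpretation: 100, growth as untreated; towards 0, rising growth inhibition; 0, no net growth; 0 to -100, cell death. Compounds scoring below 10 were considered active.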 Calls of active or inactive are those of the source.
Key:
Assay in all cases: NCI-60 one-dose screen, 48 h (100 = growth as untreated, 0 = no growth, -100 = all killed)
DU-145 prostate = conditions: 10 µM unless noted
K-562 leukemia = conditions: 10 µM unless noted
MALME-3M melanoma = conditions: 10 µM unless noted
MDA-MB-231 breast = conditions: 10 µM unless noted
RXF 393 renal = conditions: 10 µM unless noted
SF-268 CNS = conditions: 10 µM unless noted
SF-295 CNS = conditions: 10 µM unless noted
SF-539 CNS = conditions: 10 µM unless noted
UACC-257 melanoma = conditions: 10 µM unless noted
M14 melanoma = conditions: 10 µM unless noted
HCT-15 colon = conditions: 10 µM unless noted
HT29 colon = conditions: 10 µM unless noted
SNB-75 CNS = conditions: 10 µM unless noted
SNB-19 CNS = conditions: 10 µM unless noted
U251 CNS = conditions: 10 µM unless noted
PC-3 prostate = conditions: 10 µM unless noted
SK-MEL-5 melanoma = conditions: 10 µM unless noted
UACC-62 melanoma = conditions: 10 µM unless noted
SK-MEL-28 melanoma = conditions: 10 µM unless noted
LOX IMVI melanoma = conditions: 10 µM

Measured: growth

C1CCc2onc(-c3noc4c3CCCCC4)c2CC1
inactive: DU-145 prostate 118% | K-562 leukemia 103% | MALME-3M melanoma 106% | MDA-MB-231 breast 114% | RXF 393 renal 139% | SF-268 CNS 92.9% | SF-295 CNS 99.5% | SF-539 CNS 104% | UACC-257 melanoma 107% | M14 melanoma 112% | HCT-15 colon 103% | HT29 colon 103% | SNB-75 CNS 112% | SNB-19 CNS 98% | U251 CNS 107% | PC-3 prostate 102% | SK-MEL-5 melanoma 101% | UACC-62 melanoma 102% | SK-MEL-28 melanoma 112%

CC(=O)N(CCCCCCN(C(C)=O)C(C)=O)C(C)=O
inactive: DU-145 prostate 106% [100 µM] | K-562 leukemia 102% [100 µM] | MALME-3M melanoma 107% [100 µM] | MDA-MB-231 breast 98% [100 µM] | RXF 393 renal 112% [100 µM] | SF-268 CNS 104% [100 µM] | SF-295 CNS 110% [100 µM] | SF-539 CNS 98.3% [100 µM] | UACC-257 melanoma 95.1% [100 µM] | M14 melanoma 105% [100 µM] | HCT-15 colon 107% [100 µM] | HT29 colon 114% [100 µM] | SNB-75 CNS 87.9% [100 µM] | SNB-19 CNS 99.2% [100 µM] | U251 CNS 107% [100 µM] | PC-3 prostate 104% [100 µM] | SK-MEL-5 melanoma 104% [100 µM] | UACC-62 melanoma 97% [100 µM] | SK-MEL-28 melanoma 105% [100 µM]

Cc1ccc(S(=O)(=O)Oc2ccc3sc4c(CO)ccc(NCCN(C)C)c4c(=O)c3c2)cc1
active: DU-145 prostate -97.6% [100 µM] | K-562 leukemia -61.4% [100 µM] | MALME-3M melanoma -89.5% [100 µM] | MDA-MB-231 breast -90.7% [100 µM] | RXF 393 renal -57.5% [100 µM] | SF-268 CNS -61.3% [100 µM] | SF-295 CNS -78.7% [100 µM] | SF-539 CNS -93.1% [100 µM] | UACC-257 melanoma -82% [100 µM] | M14 melanoma -96.5% [100 µM] | HCT-15 colon -93.8% [100 µM] | HT29 colon -84.3% [100 µM] | SNB-75 CNS -92.1% [100 µM] | SNB-19 CNS -83.7% [100 µM] | U251 CNS -74.7% [100 µM] | PC-3 prostate -86.8% [100 µM] | SK-MEL-5 melanoma -94.3% [100 µM] | UACC-62 melanoma -95.5% [100 µM] | SK-MEL-28 melanoma -85.1% [100 µM]

Cc1ccccc1NC(=O)Oc1ccc(Cl)cc1C(=O)c1ccccc1
inactive: DU-145 prostate 87.4% | K-562 leukemia 96.1% | MALME-3M melanoma 105% | MDA-MB-231 breast 85.1% | RXF 393 renal 82% | SF-268 CNS 72.7% | SF-295 CNS 107% | SF-539 CNS 87.3% | UACC-257 melanoma 102% | M14 melanoma 103% | HCT-15 colon 94.1% | HT29 colon 100% | SNB-75 CNS 77.7% | SNB-19 CNS 96% | U251 CNS 87.6% | PC-3 prostate 95.2% | SK-MEL-5 melanoma 97.3% | UACC-62 melanoma 85.4% | SK-MEL-28 melanoma 106%

NNC(=O)c1ccccc1N
inactive: DU-145 prostate 120% | K-562 leukemia 118% | MALME-3M melanoma 110% | MDA-MB-231 breast 113% | RXF 393 renal 40.6% | SF-268 CNS 114% | SF-295 CNS 110% | SF-539 CNS 112% | UACC-257 melanoma 93.9% | M14 melanoma 106% | HCT-15 colon 110% | HT29 colon 106% | SNB-75 CNS 87.9% | SNB-19 CNS 114% | U251 CNS 106% | PC-3 prostate 101% | SK-MEL-5 melanoma 107% | LOX IMVI melanoma 105% | SK-MEL-28 melanoma 117%

CN(CCCN(C)CCC1CCCCC1)CCC1CCCCC1
inactive: DU-145 prostate 83.8% | SF-268 CNS 84.2% | SF-295 CNS 27.1% | SNB-19 CNS 77.3% | U251 CNS 11.1% | PC-3 prostate 43.2%
active: K-562 leukemia -57.5% | MALME-3M melanoma -74.7% | MDA-MB-231 breast -3% | RXF 393 renal -4.36% | SF-539 CNS -57.7% | UACC-257 melanoma -66.3% | M14 melanoma -100% | HCT-15 colon 8.41% | HT29 colon 3.68% | SNB-75 CNS -0.933% | SK-MEL-5 melanoma -100% | LOX IMVI melanoma -4.45% | SK-MEL-28 melanoma -84.9%

O=C(O)CSCC(=O)Nc1cc(C(F)(F)F)ccc1Cl
inactive: DU-145 prostate 128% | K-562 leukemia 102% | MALME-3M melanoma 105% | MDA-MB-231 breast 112% | RXF 393 renal 128% | SF-268 CNS 94.5% | SF-295 CNS 103% | SF-539 CNS 101% | UACC-257 melanoma 103% | M14 melanoma 103% | HCT-15 colon 103% | HT29 colon 104% | SNB-75 CNS 125% | SNB-19 CNS 106% | U251 CNS 106% | PC-3 prostate 102% | SK-MEL-5 melanoma 102% | UACC-62 melanoma 99.6% | SK-MEL-28 melanoma 114%

C1Cc2onc(-c3noc4c3CCC4)c2C1
inactive: DU-145 prostate 115% | K-562 leukemia 109% | MALME-3M melanoma 108% | MDA-MB-231 breast 116% | RXF 393 renal 134% | SF-268 CNS 110% | SF-295 CNS 104% | SF-539 CNS 108% | UACC-257 melanoma 110% | M14 melanoma 110% | HCT-15 colon 105% | HT29 colon 104% | SNB-75 CNS 116% | SNB-19 CNS 98.8% | U251 CNS 106% | PC-3 prostate 103% | SK-MEL-5 melanoma 102% | UACC-62 melanoma 96.5% | SK-MEL-28 melanoma 111%

Source: PubChem BioAssay (NCI)
